D2 ag-1: activates the human D2 dopamine receptor. activation, % (concentration not given with the values). 360,000 compounds, 0.084% hits. P14416. DiscoveRx PathHunter D2 beta-arrestin, luminescence, 90 min; 100% = 57 uM dopamine signal; in the data active = activation above about 40%; inconclusive = between about 15% and that limit
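Agonist mode: compounds alone added to overnight-plated D2 PathHunter cells for 90 min at 37 C, with 57 uM final dopamine (EC100) defining full response. Beta-arrestin recruitment detected by chemiluminescent reagent, read after 1 h at ambient temperature.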
D2 antagonist: D2 dopamine receptor (human) antagonism. P14416. HEK293 TREx D2 cells, calcium flux, dopamine EC80. inhibition, % at 10 µM. 340,000 compounds, 2% hits. AID 485344; in the data active = inhibition above about 30%; inactive = below that, where a call was filed
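Compounds are added to dye-loaded, induced HEK293 T-REx cells coupled to calcium release via D2; after a 3 min kinetic read an EC80 dopamine stimulus is given and fluorescence is recorded for 3 more min.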
D2 PAM-1: positive allosteric modulators of human D2 dopamine receptor | P14416 | 340,000 compounds, 0.34% hits | HEK293 T-REx D2, calcium flux, EC20 dopamine potentiation | potentiation, % at 10 µM;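 active = potentiation over 3 SD above the plate norm, cut at about 30% in these data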
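Tetracycline-induced HEK293 T-REx cells force-coupled to calcium signalling expressed D2; compounds were pin-added after a 10 s baseline, read kinetically 180 s, then an EC20 dopamine challenge followed with a further 180 s calcium read.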
D2 PAM-2: human D2 receptor positive allosteric modulation; potentiation, % (no concentration beside the values); DiscoveRx D2 beta-arrestin cells, luminescence, 90 min; 100% = 57 uM dopamine signal; 360,000 compounds, 0.23% hits; AID 624464; in the data active = potentiation above about 50%; inconclusive = mostly about 30% to 49%
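PathHunter beta-arrestin assay in DiscoveRx D2 cells. Compounds were added with an EC20 of dopamine (50 nM final) for 90 min at 37 deg C. Luminescence was read 1 h after detection reagent, with 57 uM dopamine as the EC100 control.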
D2 ag-2: activates the human D2 dopamine receptor; activation, % at 2 µM; 340,000 compounds, 0.53% hits; P14416; HEK293 T-REx D2 cells, calcium flux agonist mode;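 active = activation over 3 SD above normal in the single-dose calcium agonist read, cut at about 30% in these data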
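Tetracycline-induced HEK293 T-REx cells with force-coupled D2 receptor, plated overnight at 30 C, loaded with no-wash calcium dye. After a 10 s baseline, compound was pin-added and calcium flux read kinetically for 180 s; calcium rises flagged agonists.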
D3 ag: confirmation of human D3 dopamine receptor agonists, beta-arrestin; shares compounds with D2 ag-2; Potency, µM (top dose mostly 76.9 µM), most hits filed as activators; 2,300 compounds, 4% hits; DiscoveRx D3 beta-arrestin cells, luminescence, 90 min; AID 720506; also: nearly all actives have a fitted effect of over 70% in size
Target sequence (P35462 whole entry, looked up): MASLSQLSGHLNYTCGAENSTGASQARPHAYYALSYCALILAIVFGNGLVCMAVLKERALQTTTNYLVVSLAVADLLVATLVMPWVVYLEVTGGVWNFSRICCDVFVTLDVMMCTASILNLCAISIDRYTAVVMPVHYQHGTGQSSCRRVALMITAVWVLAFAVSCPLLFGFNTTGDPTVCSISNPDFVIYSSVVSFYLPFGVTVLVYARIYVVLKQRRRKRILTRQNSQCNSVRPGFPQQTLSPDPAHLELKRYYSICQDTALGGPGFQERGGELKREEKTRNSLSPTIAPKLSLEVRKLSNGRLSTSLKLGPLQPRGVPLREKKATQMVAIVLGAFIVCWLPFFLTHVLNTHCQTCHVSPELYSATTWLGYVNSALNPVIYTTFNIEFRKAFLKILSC
D2 ag-3: counter-screen for D3 agonists: human D2 dopamine receptor agonism. shares compounds with D2 ag-2. DiscoveRx PathHunter D2 beta-arrestin, luminescence, 90 min; response scale: percent relative to full dopamine signal. Potency, µM (titrated, usually from 76.9 µM), hits mostly activators. 2,300 compounds, 5.9% hits. AID 720507; also: nearly all actives have a fitted effect of over 70% in size
Hits are given with their value; - = inactive; ? = inconclusive; . = no result given. In the library only some 2.4% were active in any assay of this set; here they are far more common. Unless noted, calls follow the shape of the dose curve; as a rule, active = well fitted activation curve with a large enough effect; inconclusive = small, poorly fitted or top-dose-only effect; inactive = flat fitted curve, though single readings scatter.

SMILES	D2 ag-1	D2 antagonist	D2 PAM-1	D2 PAM-2	D2 ag-2	D3 ag	D2 ag-3
COc1cc(Cl)c(CN2CCCC(CO)(Cc3ccccc3F)C2)cc1OC (configuration not stated)	-	-	-	-	-	.	.
CN(c1ccc(C(=O)N2CCN(Cc3ccccc3)CC2)cc1)S(=O)(=O)c1ccccc1	?	60.7	-	-	66.6	-	?
O=C(c1ccccc1)N1CCN(Cc2ccccc2)CC1	-	-	-	-	-	-	?
Cc1ccc(CN2CCN(c3cccc4[nH]ccc34)CC2)cc1	?	72	-	-	73	-	?
COC(=O)C1CCN(Cc2ccc(OCCCN3CCN(c4ccc([N+](=O)[O-])cc4)CC3)cc2)CC1	-	75	-	-	54	-	-
CCOC(=O)c1c(Nc2ccccc2N)cc(C)nc1C	-	-	-	-	-	.	.
Cc1cccc(N2CCN(C(=O)C3CCN(S(=O)(=O)Cc4ccccc4)CC3)CC2)c1C	.	.	-	.	-	.	.
O=C(NCC1CCCO1)/C(=C\c1cccc([N+](=O)[O-])c1)NC(=O)c1ccccc1 (configuration not stated)	-	-	-	-	-	-	-
COc1cccc(N2CCN(C(=O)c3ccc(C)c(NC(=O)c4nsc5ccccc45)c3)CC2)c1	.	.	-	.	-	.	.
CCOC(=O)c1c(-c2ccc(OC)cc2)csc1NC(=O)CNCc1ccco1	-	-	-	-	-	.	.
O=C(CN1CCN(c2ccc(O)cc2)CC1)Nc1cc(S(=O)(=O)N2CCCC2)ccc1Cl	-	44	-	-	54	40µM	?
COc1ccccc1/C=N/NC(=O)c1ccc(CN2C(=O)c3cccc4cccc2c34)cc1	-	-	-	-	-	-	-
Cc1cc(C)nc(-n2ncc3c2CC(c2ccccc2)CC3=O)n1 (configuration not stated)	-	-	-	-	48	-	-
Cc1ccc(CNC(=O)Cn2ccn(-c3cc(C)cc(C)c3)c(=O)c2=O)cc1	.	.	-	.	-	.	.
Cc1ccc(CSc2nc(-c3ccccc3C)nc3c2Cc2c(CO)cnc(C)c2O3)cc1	.	.	-	.	.	.	.
COC(=O)C1CCN(Cc2cc(=O)oc3cc(OC)ccc23)CC1	-	-	-	-	56	?	?
O=[N+]([O-])c1ccc(Cl)c(CN2CCN(c3ncccn3)CC2)c1	-	33	-	-	-	-	-
C[C@@H]1NC(=O)c2cc([N+](=O)[O-])cc(I)c2OCC[C@@H](C(N)=O)NC(=O)[C@H](CCCCN)NC1=O	-	-	-	-	-	.	.
O=C(O)CCCCCCCCc1cn(CCc2c[nH]c3ccccc23)nn1	-	-	-	-	93.3	-	-
Cc1c(C(=O)NC2CCC(C)CC2)oc2ccccc12 (configuration not stated)	-	-	-	-	43	-	-
O=[N+]([O-])c1cccc(CN2CCN(c3ncccn3)CC2)c1	?	-	-	-	75	-	?
CCOC(=O)N1CCc2c(sc3c2c(=O)n(-c2ccc(CC)cc2)c(=O)n3Cc2ccc(F)cc2Cl)C1	.	.	-	.	.	.	.
COc1ccc(OCC(=O)OCC(=O)NCc2ccco2)cc1	-	-	-	-	-	.	.
C/C(=N\NC(=O)c1c[nH]c2ccccc12)c1ccc(C)s1	-	-	-	-	-	.	.
Cc1oc(-c2ccccc2Cl)nc1CS(=O)CC(=O)N1CCN(c2ccccc2)CC1 (configuration not stated)	-	-	-	-	43	-	-
SMILES	D2 ag-1	D2 antagonist	D2 PAM-1	D2 PAM-2	D2 ag-2	D3 ag	D2 ag-3
COc1ccc(C(c2c(O)cc(C)n(Cc3ccco3)c2=O)N2CCCCC2)cc1OC (configuration not stated)	.	.	-	.	-	.	.
COc1ccc(C2C3=C(CC(C)(C)CC3=O)Nc3c2c(=O)n(C)c(=O)n3C)cc1OC (configuration not stated)	-	-	-	-	-	.	.
CCOC(=O)Cn1cnc2c(nnn2-c2cccc(OC)c2)c1=O	-	-	-	-	-	.	.
S=c1nc(-c2ccccc2)n(CCCN2CCOCC2)c2c1CCCC2	-	-	-	-	-	.	.
COc1cccc(COC(=O)C2CC(=O)N(Cc3ccccc3)C2)c1OC (configuration not stated)	-	.	.	-	.	.	.
COc1cc(NS(=O)(=O)c2c(C(=O)N3CCCCC3)c(C)n(C)c2C)cc(OC)c1OC	.	.	-	.	-	.	.
O=c1cc2nc(-c3ccccc3F)nc(SCc3ccc(Br)cc3)n2[nH]1	.	.	-	.	.	.	.
CCOc1ccc(NC(C)=O)cc1N	-	-	-	-	-	-	-
Cn1c(CC(=O)NCCO)c(Sc2ccccc2)c2ccccc21	-	-	-	-	50	-	-
OC(COc1ccc(Br)cc1)CN1CCN(c2ccccc2)CC1 (configuration not stated)	-	81	-	-	61	?	?
CCCc1nc2ccc(NC(C)=O)cc2c(=O)n1Cc1ccccc1Cl	-	-	-	-	-	-	-
C[C@@H](CN1CCC(Cc2ccccc2)CC1)[C@@H](O)c1ccc(O)cc1	-	.	.	-	.	-	-
COc1ccccc1N1CCN(CCCN2CC(=O)N3CCCCC3C2=O)CC1 (configuration not stated)	-	.	.	-	.	.	.
CN1CCN(C(=O)c2c(O)c3cccc4c3n(c2=O)CC4)CC1	-	-	-	-	-	.	.
CC1CCCC(NC(=O)C2COc3ccccc3O2)C1C (configuration not stated)	-	-	-	-	-	-	-
O=C(CN1CCN(c2ccccc2)CC1)Nc1ccc(OCc2ccccc2)cc1	-	55	-	-	44	?	-
COc1ccc(Nc2nc(C(=O)N3CCc4cc(OC)c(OC)cc4C3)cs2)cc1	-	-	-	-	-	.	.
COc1ccc(C2(CCN)CC(C)N(C)CC2C)cc1 (configuration not stated)	-	-	-	-	31.2	-	-
O=C(CN1C(=O)c2ccccc2C1=O)Nc1ccccc1N1CCOCC1	-	-	-	-	-	.	.
O=C(CSc1nc(-c2ccccc2)cn1-c1ccccc1F)Nc1ccc(F)cc1	.	.	-	.	-	.	.
COc1ccc(/C=N/NC(=O)CCn2cnc3ccccc32)cc1	-	-	-	-	-	-	-

High-throughput results as filed in PubChem.
